# Records with an inconclusive call do not appear. A call without a number means that no potency is given here. Active and inactive are the calls of the source. Unless noted, calls come from the whole dose curve; as a rule, active = well fitted curve in the direction sought with a large enough effect in the repeat runs; inconclusive = weak or mixed curves; inactive = no such curve, though single readings can be large; an effect the other way counts as inactive or inconclusive.
# How the values were obtained:
# [1] = qHTS assay for small molecules that induce genotoxicity in human embryonic kidney cells expressing luciferase-tagged ATAD5 (AID 651632); note: nearly all actives have a fitted effect of over 15% in size; note: potency is the fitted concentration of half-maximal effect
# How it was run: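 Genotoxicity read-out via ATAD5-luciferase: HEK293T cells, 16 hr compound incubation at 37C, Amplite detection.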
# [2] = qHTS assay for small molecule agonists of the p53 signaling pathway - cell viability (AID 651633; calls by dose curve; note: nearly all actives have a fitted effect of over 30% in size; note: potency is the fitted concentration of half-maximal effect)
# How it was run: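 Viability counter-read: CellTiter-Glo luminescence (30 min, room temperature) in the same p53RE-bla plates. These plates had been exposed to compounds for 16 h at 37 C.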
# [3] = qHTS assay for small molecules that induce genotoxicity in human embryonic kidney cells expressing luciferase-tagged ATAD5 - cell viability (AID 651634; calls by dose curve; note: nearly all actives have a fitted effect of over 25% in size; note: potency is the fitted concentration of half-maximal effect)
# How it was run: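 Live-cell protease activity (CellTiter-Fluor, fluorescence) indicates viability. HEK293T cells with luciferase-tagged ATAD5; 15.5 hr compound treatment at 37C.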
# [4] = qHTS assay for small molecule disruptors of the mitochondrial membrane potential - cell viability (AID 720634; calls by dose curve; note: nearly all actives have a fitted effect of over 20% in size; note: potency is the fitted concentration of half-maximal effect)
# How it was run: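 Human hepatoma HepG2 cells were treated for 1 hr with test chemicals, then given m-MPI dye and CellTiter-Glo. Cell viability reflects luminescence proportional to cellular ATP.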
# [5] = qHTS assay to test for compound auto fluorescence at 590 nm (red) in HepG2 cells (AID 720674)
# How it was run: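 We screened compounds on adherent HepG2 cells, incubating them for an hour at 37 C in 5% CO2 before reading emission at 590 nm under 540 nm excitation; values reflect equivalence to Rose Bengal sodium fluorescence.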
# [6] = qHTS assay to test for compound auto fluorescence at 535 nm (green) in HepG2 cells (AID 720675)
# [7] = qHTS assay to test for compound auto fluorescence at 460 nm (blue) in HEK293 cells (AID 720678)
# How it was run: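 Cells were seeded and left to adhere for 4-5 hr at 37C. Compounds were then pin-transferred. After an overnight incubation at 37C under 5% CO2, intrinsic fluorescence at 405/460 nm was measured and referenced to triamterene.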
# [8] = qHTS assay to test for compound auto fluorescence at 590 nm (red) in HEK293 cells (AID 720679)
# How it was run: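 Each well held 2,000 HEK293 cells in medium containing 10% dialyzed FBS. Following 4-5 hr attachment at 37C, 23 nL test compound or DMSO was added; plates sat overnight, and red fluorescence (540/590nm) was recorded.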
# [9] = qHTS assay for small molecule disruptors of the mitochondrial membrane potential (AID 720635); note: potency is the fitted concentration of half-maximal effect
# How it was run: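 Mitochondrial membrane potential tracked with Mito-MPS dye, red aggregates (ex 540/em 590 nm) against green monomers (ex 490/em 535 nm). Compound treatment 1 hr at 37C, dye 30 min in HepG2.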
Structure (SMILES),Potency [1],Potency [2],Potency [3],Potency [4],outcome [5],outcome [6],outcome [7],outcome [8],Potency [9]
CCSC(=O)N(CC)C1CCCCC1,inactive,inactive,inactive,inactive,inactive,inactive,inactive,inactive,–
CCN(CC)CCOC(=O)C(C)(c1ccccc1)c1ccccc1,inactive,inactive,inactive,inactive,inactive,inactive,inactive,inactive,–
CCOP(=S)(OCC)Oc1ncn(-c2ccccc2)n1,inactive,inactive,inactive,inactive,inactive,inactive,inactive,inactive,6.86 µM (active)
O=C1CN=C(c2ccccc2)c2cc([N+](=O)[O-])ccc2N1,inactive,inactive,inactive,inactive,inactive,inactive,inactive,inactive,inactive
CCOP(=O)(OCC)OP(=O)(OCC)OCC,inactive,inactive,inactive,inactive,inactive,–,inactive,inactive,inactive
CCCCOC(=O)c1ccccc1N,inactive,inactive,inactive,inactive,inactive,inactive,inactive,inactive,–
Nc1cc2c3c(c1)C(c1ccccc1)=N[C@@H](NC(=O)c1cccnc1)C(=O)N3CC2,inactive,inactive,inactive,inactive,inactive,inactive,inactive,inactive,–
CC(=O)C(Cl)Cl,inactive,inactive,inactive,inactive,inactive,inactive,inactive,inactive,–
CCN(CC)C(C)C(=O)c1ccccc1 (configuration not stated),inactive,inactive,inactive,inactive,inactive,inactive,inactive,inactive,inactive
N#CC(O)c1ccccc1 (configuration not stated),inactive,inactive,inactive,inactive,inactive,–,inactive,inactive,inactive
Nc1n[nH]c(N)n1,inactive,inactive,inactive,inactive,inactive,inactive,inactive,inactive,–
Fc1ccc(C2(Cn3cncn3)OC2c2ccccc2Cl)cc1 (configuration not stated),inactive,inactive,inactive,inactive,inactive,inactive,inactive,inactive,–
Oc1c(Cl)cccc1Cl,inactive,inactive,inactive,inactive,inactive,inactive,inactive,inactive,inactive
CCOP(=O)(N=C1SCCS1)OCC,inactive,inactive,inactive,inactive,inactive,–,inactive,inactive,–
C(CCOCC1CO1)COCC1CO1 (configuration not stated),–,inactive,inactive,inactive,inactive,inactive,inactive,inactive,inactive
C#CCN1C(=O)COc2cc(F)c(N3C(=O)C4=C(CCCC4)C3=O)cc21,inactive,–,inactive,–,inactive,inactive,inactive,inactive,–
C[C@]12CC[C@H]3[C@@H](CC=C4C[C@@H](O)CC[C@@]43C)[C@@H]1CC[C@@H]2O,–,inactive,inactive,–,inactive,–,inactive,inactive,–
CNC(=O)Oc1cccc(C(C)C)c1,–,–,inactive,inactive,inactive,inactive,inactive,inactive,–
CNC(=O)N(C)c1nc2ccccc2s1,–,–,inactive,inactive,inactive,–,inactive,inactive,inactive
CN1C(=S)CN=C(c2ccccc2)c2cc(Cl)ccc21,–,inactive,inactive,inactive,inactive,inactive,inactive,inactive,–
CCC(C)(C)c1cc(-n2nc3ccccc3n2)c(O)c(C(C)(C)CC)c1,–,inactive,inactive,inactive,inactive,–,inactive,inactive,inactive
O=C(Cc1ccccc1)OCc1ccccc1,inactive,inactive,inactive,inactive,inactive,–,inactive,inactive,–
O=C1OC(c2ccc(O)c(S(=O)(=O)O)c2)(c2ccc(O)c(S(=O)(=O)O)c2)c2c(Br)c(Br)c(Br)c(Br)c21,inactive,inactive,inactive,inactive,inactive,–,inactive,inactive,–
CC(C)(C)OC(=O)c1ncn2c1[C@@H]1CCCN1C(=O)c1c(Br)cccc1-2,inactive,–,inactive,inactive,inactive,inactive,inactive,inactive,–

Structure (SMILES),Potency [1],Potency [2],Potency [3],Potency [4],outcome [5],outcome [6],outcome [7],outcome [8],Potency [9]
CCCCOP(=O)(O)OCCCC,inactive,–,inactive,inactive,inactive,inactive,inactive,inactive,inactive
O=C(O)C(Br)CBr (configuration not stated),–,inactive,inactive,inactive,inactive,inactive,inactive,inactive,inactive
Nc1c(Br)cc([N+](=O)[O-])cc1[N+](=O)[O-],inactive,–,49.1 µM (active),61.8 µM (active),inactive,–,inactive,inactive,8.73 µM (active)
CCC#N,inactive,inactive,inactive,–,inactive,inactive,inactive,inactive,–
O=[N+]([O-])c1cc(Cl)c(Cl)c(Cl)c1,inactive,inactive,inactive,inactive,inactive,–,inactive,inactive,–
Cc1ccccc1CO[C@@H]1C[C@@]2(C(C)C)CC[C@]1(C)O2,inactive,inactive,inactive,–,inactive,inactive,inactive,inactive,–
O=C1OC(=O)C2C1C1(Cl)C(Cl)=C(Cl)C2(Cl)C1(Cl)Cl (configuration not stated),inactive,–,inactive,inactive,inactive,inactive,inactive,inactive,–
C1CCC(C2CCCCC2)CC1,inactive,–,inactive,inactive,inactive,inactive,inactive,inactive,–
Cc1ncsc1CCCl,inactive,inactive,inactive,inactive,inactive,inactive,inactive,inactive,–
CCCSP(=O)(OCC)Oc1ccc(Br)cc1Cl (configuration not stated),inactive,–,–,16.7 µM (active),inactive,–,inactive,inactive,1.05 µM (active)
O=C(Nc1ccccc1)N(Cc1ccc(Cl)cc1)C1CCCC1,inactive,inactive,–,61.1 µM (active),inactive,inactive,inactive,inactive,15.4 µM (active)
CCOP(=S)(OCC)SCSP(=S)(OCC)OCC,inactive,inactive,inactive,–,inactive,–,inactive,inactive,–
CC1(C(=O)Nc2ccc(O)c(Cl)c2Cl)CCCCC1,inactive,inactive,inactive,–,inactive,inactive,inactive,inactive,7.7 µM (active)
COC(=O)C(C)Oc1ccc(Oc2ccc(Cl)cc2Cl)cc1 (configuration not stated),inactive,inactive,inactive,inactive,inactive,inactive,inactive,inactive,–
O=[N+]([O-])c1cccc2c([N+](=O)[O-])cccc12,inactive,–,inactive,inactive,inactive,inactive,inactive,inactive,–
CCc1cc2c(s1)-n1c(C)nnc1CN=C2c1ccccc1Cl,26.6 µM (active),inactive,inactive,inactive,inactive,–,inactive,inactive,–
CC(C)CC(N(C)C)C1(c2ccc(Cl)cc2)CCC1 (configuration not stated),inactive,inactive,inactive,inactive,inactive,–,inactive,inactive,–
CCOc1nc(C(Cl)(Cl)Cl)ns1,inactive,inactive,inactive,inactive,inactive,–,inactive,inactive,–
CC(CCc1ccccc1)NC(C)C(O)c1ccc(O)cc1 (configuration not stated),inactive,inactive,inactive,inactive,inactive,–,inactive,inactive,–
COC(=O)c1ccccc1S(=O)(=O)NC(=O)N(C)c1nc(C)nc(OC)n1,inactive,inactive,inactive,inactive,inactive,–,inactive,inactive,–
CC1CN1P(=O)(N1CC1C)N1CC1C (configuration not stated),inactive,–,inactive,inactive,inactive,inactive,inactive,inactive,–
CCCSP(=S)(OCC)Oc1ccc(Cl)cc1Cl (configuration not stated),inactive,–,inactive,–,inactive,inactive,inactive,inactive,–
N#CC(CCc1ccc(Cl)cc1)(Cn1cncn1)c1ccccc1 (configuration not stated),inactive,6.86 µM (active),–,inactive,inactive,–,inactive,inactive,48.6 µM (active)
COC(=O)c1ccccc1S(=O)(=O)NC(=O)Nc1nc(C)cc(C)n1,inactive,inactive,–,inactive,inactive,inactive,inactive,inactive,–

# Source: PubChem BioAssay (Tox21)
